A selection: hits, their analogues and other compounds. The true share with any hit is near 2.8%.
Shn3 inh set2 = reduction of Shn3 3'UTR firefly luciferase signal, primary screen, Schnurri-3 inhibitor project, cell-based, Clone20 osteoblasts, set 2; 360,000 compounds, 0.52% hits; inhibition, % at 12.5 µM; AID 588674, 2011; Clone20 osteoblast Shn3 3'UTR firefly luciferase, 24 h;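 active = mean inhibition of at least 75% with every replicate also reaching 75%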;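 also: 0% = median of neutral control wells and 100% = pilot-screen positive control compound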
CF NFkB block = inhibitors of PAF-induced NF-kB signaling, primary screen, cell-based, GFP fluorescence, uHTS. inhibition, % at 5 µM. KKLEB NF-kB-GFP reporter, GFP fluorescence overnight. 360,000 compounds, 0.86% hits;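 active = at least 50% inhibition at 5 µM, scaled per plate between neutral and stimulator controls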;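 also: PAF is a Pseudomonas aeruginosa culture filtrate used as stimulus; plate controls were PAF-stimulated DMSO wells for no effect and unstimulated DMSO wells for full effect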
Peg3 promoter = Peg3 promoter-driven luciferase inhibitors, primary screen, cell-based, HeLa, luciferase luminescence; 360,000 compounds, 1.7% hits; HeLa PEG-Prom luciferase reporter, overnight; AID 588405, 2011; inhibition, % at 20 µM;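 active = inhibition of at least 50% at 20 µM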
KKLEB cytotox = cytotoxicity in KKLEB CF airway cells, primary screen, cytotoxicity control for CF NF-kB inhibitor project, cell-based, uHTS, fluorescence assay plates. KKLEB CF airway cells viability, ATPlite luminescence, overnight; active compounds read low; cells stimulated with P. aeruginosa culture filtrate. activity change (cytotoxicity), % at 5 µM. 360,000 compounds, 0.36% hits. AID 602141, 2011;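 active = corrected activity change at or below -50% at 5 µM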
HIF-2a inh = HIF-2a reporter inhibitors, primary screen, luminescence, 786-0 RCC cells; 786-0 RCC cells HIF-2a reporter, luciferase luminescence, overnight; inhibition, % at 18.8 µM; 360,000 compounds, 0.72% hits; AID 624352, 2012;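 active = inhibition of the luminescence signal of 40% or more relative to plate controls, in a single-dose primary screen at 18.75 µM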
TRPM1 prom inh = inhibitors of MITF-dependent TRPM1 promoter reporter, primary screen, cell-based, SK-MEL-5, single point, luciferase | SK-MEL-5 TRPM1 promoter luciferase, 24 h | AID 488899, 2010 | 330,000 compounds, 0.83% hits | inhibition, % at 12.5 µM;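 active = mean inhibition across replicates of 60% or more, whatever share of single replicates reaches that level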
Numbers without * were called inactive; ? = inconclusive; / = no result shown.

SMILES	Shn3 inh set2	CF NFkB block	Peg3 promoter	KKLEB cytotox	HIF-2a inh	TRPM1 prom inh
COc1ccc(CCC(C)NC(=O)Cc2ccc(OC)c(OC)c2)c(OC)c1 (stereo not given)	31	8	-4	-9	26	5
Cc1nc2ccc(F)cc2cc1C(=O)NCC1CCCO1 (stereo not given)	2	-7	-1	-89*	14	-9
COC(=O)c1ccccc1NC(=O)CNC(=O)c1ccc(OC)c(OC)c1	7	8	-14	-1	4	-6
O=c1c2ccccc2sn1-c1ccc(Cl)cc1	9	64*	-128	-10	-240	/
COc1cc(C#Cc2c(-c3cncn3C)n(C)c3ccc(-c4ccc(OC)nc4)cc23)cc(OC)c1	94*	-4	39	-16	0	-3
CCCCN1CC(COCc2ccccc2)Oc2cccc(Oc3ccc(OC)cc3)c2S1(=O)=O (stereo not given)	55	6	4	8	15	-5
O=C(NC(CO)(CO)CO)c1coc(=O)c(Br)c1	1	20	3	3	-13	-11
CCCn1c(NC(=O)c2ccc(Cl)c(S(=O)(=O)N3CCCC3)c2)nc2ccccc21	91*	-4	53*	-7	12	33
Cc1ccc(C)c(N2CCN(S(=O)(=O)c3ccc4[nH]c(=O)ccc4c3)CC2)c1	94*	2	11	1	12	/
Cc1nc(SCC(=O)N2c3ccccc3NC(=O)CC2C)c2c(C)c(C)sc2n1 (stereo not given)	9	4	-6	-11	23	20
Cc1cc(C)n2nc(C(=O)Nc3cccc(S(=O)(=O)N(C)c4ccccc4)c3)nc2n1	19	-5	6	-6	17	4
O=C(c1ccc(-c2ccc([N+](=O)[O-])cc2)o1)N1CCCCCCC1	-31	30	105*	-6	8	-17
COc1ccc(OC)c(-c2nc(C(=O)NCC3CCCO3)cc3c2[nH]c2ccccc23)c1 (stereo not given)	11	18	25	-1	20	19
O=C(COC(=O)c1ccc(F)c([N+](=O)[O-])c1)NC(=O)NCc1ccccc1	5	21	97*	-1	33	70*
CC(C)c1ccccc1NC(=O)C1CC(=O)N(C2CCCC2)C1 (stereo not given)	34	14	3	1	5	-9
O=C(CN1C(=O)/C(=C2\SC(=S)N(C3CCS(=O)(=O)C3)C2=O)c2ccccc21)Nc1ccccc1 (stereo not given)	-33	53*	-1	-6	5	13
CN1CCN(C(=O)c2cc(C(C)(C)C)cc(C(C)(C)C)c2)CC1	15	23	5	-7	12	-11
CC1=CC(C)C(/C=N/N=C(N)N)C(C)C1 (stereo not given)	-73	-18	16	16	18	8
Cn1cc(/C=C/c2cc[n+](C)cc2)c2cc(Cl)ccc21	-7	-54	51*	-5	18	55
Cc1c(C#N)c(O)n(CCO)c(=O)c1N=Nc1ccc2c(c1)COC2=O	-3	43	20	-10	3	62*
COc1cc(/C=C(/C#N)c2nc3ccccc3[nH]2)ccc1OCC(=O)Nc1ccccc1C	-10	-21	104*	3	14	5
CC(C)c1ccccc1NC(=O)COC(=O)CCN1C(=O)/C(=C\C=C\c2ccccc2)SC1=S	35	-15	-3	14	82*	63*
CC(C)C[C@H]1CN=C(Nc2ccccc2)N1CC1CCC(C(C)(C)C)CC1 (stereo not given in full)	-32	43	103*	-41	4	?
C/C(Cl)=C\Cn1c(O)c(N=NC(N)=S)c2cc(Br)ccc21	21	56*	0	-6	19	16
CSc1ccc(/C=C/c2ccc3cccc(O)c3n2)cc1	24	-5	-77	-10	-124	9
SMILES	Shn3 inh set2	CF NFkB block	Peg3 promoter	KKLEB cytotox	HIF-2a inh	TRPM1 prom inh
COc1c(CC=C(C)C)cc(C2CC(=O)c3c(O)cc(O)cc3O2)cc1CC=C(C)C (stereo not given)	90*	34	-15	-15	-56	-4
CC(OC(=O)Cn1cnc2c1c(=O)n(C)c(=O)n2C)C(=O)NC(C)c1ccc(Cl)cc1Cl (stereo not given)	-2	-8	10	-3	10	4
CC(C)(C)C(=O)NC1CC2CCCC(C1)N2C(=O)Nc1cccc(Cl)c1 (stereo not given)	5	2	9	1	21	2
Cn1nnnc1SC1CC(=O)N(c2ccccc2)C1=O (stereo not given)	-1	1	14	-9	15	-4
Cc1ccsc1C(=O)OC(C)C(=O)NC1CCCCC1C (stereo not given)	11	5	3	9	3	0
CCCc1cc(C(=O)Nc2cccc(-c3nn[nH]n3)c2)sc1C	-15	-3	-3	9	-10	/
Cc1cc(NC(=O)CN(C)C)c([N+](=O)[O-])cc1C	4	-8	-6	4	-30	-14
Cc1nn(C)c(C)c1NS(=O)(=O)c1ccccc1	-7	-8	18	1	12	2
O=C1C=CC(=O)N1c1ccc2c(c1)Cc1cc(F)ccc1-2	40	26	97*	-12	-5	4
Nc1ccccc1C=C1Cc2ccccc2C1=O	-58	-59	-244	-7	-211	-9
CC(OC(=O)/C=C/c1ccco1)C(=O)Nc1cccc([N+](=O)[O-])c1 (stereo not given)	25	-8	7	6	15	13
CC(C)CC(N)c1csc(NC(=O)Nc2ccccc2-c2ccccc2)n1 (stereo not given)	7	2	104*	-10	2	/
CC1(C)CCC[C@@]2(C)CC=C(C(=O)O)[C@@H]3C[C@]312	-9	-11	14	8	17	0
CCCSc1nc2c(c(=O)[nH]c(=O)n2C)n1Cc1ccc(C)cc1	17	-14	55*	-5	12	1
COc1ccc(C(=O)N/N=C(\c2ccccc2)c2ccccn2)cc1	87*	13	38	-7	10	55
CCc1c(O)nc(SCC(=O)Nc2ccccc2)n(-c2ccccc2)c1=O	96*	-36	5	10	9	0
O=c1c(Cl)c(NCCCO)cnn1-c1nc2ccccc2[nH]1	10	-7	99*	5	-99	5
CSCCOC(=O)C1=C(C)NC(=O)NC1c1ccc2c(c1)OCO2 (stereo not given)	8	-10	13	6	19	-7
O=C(CSc1ncnc2c1oc1ccccc12)Nc1nc2ccccc2s1	1	46	56*	-34	21	15

Screens as filed in PubChem BioAssay.
